Laboratory results published in PubChem BioAssay (Tox21).
Records with an inconclusive call do not appear. Where a call stands in place of a potency, no number is given. Some structures have more than one record in an assay (separate samples or runs), and their calls can disagree. Calls of active or inactive are those of the source. Unless noted, calls come from the whole dose curve.

Assay: qHTS assay to identify small molecule agonists of the hypoxia (HIF-1) signaling pathway - cell viability counter screen (AID 1224844); note: nearly all actives have a fitted effect of over 50% in size
Settings: HRE-bla ME-180 viability, CellTiter-Glo luminescence, 17 h; series mostly up to 76.8 µM
Method in brief: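 Luminescent ATP content (CellTiter-Glo, 30 min, room temperature) served as the viability measure in HRE-bla ME-180 cells exposed to compounds for 17 hrs in low-serum medium (0.5% dialyzed FBS).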
Potency is the fitted concentration of half-maximal effect.

Structure (SMILES) | Potency
CC(=O)O | inactive
COP(=O)(OC)OC=C(Cl)Cl | inactive
COP(=O)(OC)C(O)C(Cl)(Cl)Cl (stereo unspecified) | inactive
C[C@]12CCC(=O)C=C1CC[C@@H]1[C@@H]2CC[C@]2(C)C(=O)CC[C@@H]12 | inactive
O=C(O)CC(O)(CC(=O)O)C(=O)O | inactive
Oc1cccc2cccnc12 | 1.1 µM (active) and inactive
CCC[N+]1(C)CCCC1 | inactive

Assay: qHTS assay to identify small molecule agonists of H2AX (AID 1224845; active = well fitted activation curve with a large enough effect in the signal ratio in the repeat runs, not every such curve was filed as active; the % refers to the signal ratio)
Settings: CHO-K1 phospho-H2AX Ser139 HTRF, 3 h; series mostly up to 154 µM
Method in brief: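 Wild-type CHO-K1 cells plated overnight, then exposed 3 hr at 37C to compounds at 15 concentrations (0.76% DMSO). Lysed, then HTRF anti-pH2AX(S139)-cryptate/anti-H2AX-d2 detection after 24 hr at room temperature; emissions 665 and 620 nm.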

Structure (SMILES) | Potency
CCCCCC[n+]1ccccc1 | inactive
Nc1ccc(Cl)cc1 | inactive
CCCCCCCCCCCCn1cc[n+](C)c1 | inactive
CCCCCCCCCCCCCCCCn1cc[n+](C)c1 | inactive
N#CS | inactive
CCCCCCn1cc[n+](C)c1 | inactive
CCCCCCCCCCn1cc[n+](C)c1 | inactive
CCCCCCCCn1cc[n+](C)c1 | inactive
Cc1cc(Cl)ccc1OCC(=O)O | inactive
CCCn1cc[n+](C)c1 | inactive
CC(Cl)(Cl)C(=O)O | inactive
CCCC[n+]1cccc(C)c1 | inactive
CCCC[n+]1ccc(C)cc1 | inactive
O=P1(N(CCCl)CCCl)NCCCO1 (stereo unspecified) | inactive
CC[n+]1ccccc1 | inactive
Nc1ccccc1 | inactive
O=C(O)c1ccccc1O | inactive
CCCC[n+]1ccccc1C | inactive
O=C(O)COc1ccc(Cl)cc1Cl | inactive
CCCC[N+]1(C)CCCC1 | inactive
CC(=O)O | inactive
COP(=O)(OC)OC=C(Cl)Cl | inactive
COP(=O)(OC)C(O)C(Cl)(Cl)Cl (stereo unspecified) | inactive
C[C@]12CCC(=O)C=C1CC[C@@H]1[C@@H]2CC[C@]2(C)C(=O)CC[C@@H]12 | 88.3 µM (active)
